The source of these data is ChEMBL document CHEMBL3988442, “University of Dundee, Small-Polar-MMV Screening Library” (2021).

For some of these results: Measured potencies and affinities stand elsewhere.

Holding throughout (design): scale not given: direction of the effect not stated beside the values
The target of experiment [1] is Protein translocase subunit SecA (Escherichia coli (strain K12)) (UniProt P10408). As to the kind of experiment: Assay to Identify E. coli SecA ATPase Inhibitors. The format is functional. As to conditions: 30 µM.
Protein translocase subunit SecA (Escherichia coli (strain K12)), sequence (P10408 whole entry): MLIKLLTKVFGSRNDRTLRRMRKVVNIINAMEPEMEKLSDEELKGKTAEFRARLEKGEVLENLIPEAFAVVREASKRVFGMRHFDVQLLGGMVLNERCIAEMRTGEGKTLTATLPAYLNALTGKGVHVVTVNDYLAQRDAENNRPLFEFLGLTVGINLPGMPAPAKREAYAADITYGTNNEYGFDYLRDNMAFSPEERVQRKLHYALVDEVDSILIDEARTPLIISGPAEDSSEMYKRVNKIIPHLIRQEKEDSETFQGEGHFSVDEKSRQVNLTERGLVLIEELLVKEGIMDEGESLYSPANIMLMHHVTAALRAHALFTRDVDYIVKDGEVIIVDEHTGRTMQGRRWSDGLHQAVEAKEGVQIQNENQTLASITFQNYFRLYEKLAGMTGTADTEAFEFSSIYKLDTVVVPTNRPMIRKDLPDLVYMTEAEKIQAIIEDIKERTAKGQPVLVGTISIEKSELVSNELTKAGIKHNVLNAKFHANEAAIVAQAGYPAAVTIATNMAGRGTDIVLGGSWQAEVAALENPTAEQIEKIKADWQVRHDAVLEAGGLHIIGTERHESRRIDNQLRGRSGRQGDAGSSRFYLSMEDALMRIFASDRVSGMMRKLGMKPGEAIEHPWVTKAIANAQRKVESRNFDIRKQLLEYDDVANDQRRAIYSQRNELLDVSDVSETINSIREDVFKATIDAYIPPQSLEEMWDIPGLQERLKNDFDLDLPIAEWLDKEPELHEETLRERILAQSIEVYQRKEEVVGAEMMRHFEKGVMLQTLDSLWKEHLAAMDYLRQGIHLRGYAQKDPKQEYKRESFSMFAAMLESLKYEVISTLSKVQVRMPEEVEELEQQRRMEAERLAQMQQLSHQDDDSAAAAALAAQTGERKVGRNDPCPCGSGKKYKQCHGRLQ
The target in experiment [2] is T1, Ubiquitin-activating enzyme e1, putative (Leishmania donovani (strain BPK282A1)) (UniProt E9BSI1).
T1 sequence (whole entry): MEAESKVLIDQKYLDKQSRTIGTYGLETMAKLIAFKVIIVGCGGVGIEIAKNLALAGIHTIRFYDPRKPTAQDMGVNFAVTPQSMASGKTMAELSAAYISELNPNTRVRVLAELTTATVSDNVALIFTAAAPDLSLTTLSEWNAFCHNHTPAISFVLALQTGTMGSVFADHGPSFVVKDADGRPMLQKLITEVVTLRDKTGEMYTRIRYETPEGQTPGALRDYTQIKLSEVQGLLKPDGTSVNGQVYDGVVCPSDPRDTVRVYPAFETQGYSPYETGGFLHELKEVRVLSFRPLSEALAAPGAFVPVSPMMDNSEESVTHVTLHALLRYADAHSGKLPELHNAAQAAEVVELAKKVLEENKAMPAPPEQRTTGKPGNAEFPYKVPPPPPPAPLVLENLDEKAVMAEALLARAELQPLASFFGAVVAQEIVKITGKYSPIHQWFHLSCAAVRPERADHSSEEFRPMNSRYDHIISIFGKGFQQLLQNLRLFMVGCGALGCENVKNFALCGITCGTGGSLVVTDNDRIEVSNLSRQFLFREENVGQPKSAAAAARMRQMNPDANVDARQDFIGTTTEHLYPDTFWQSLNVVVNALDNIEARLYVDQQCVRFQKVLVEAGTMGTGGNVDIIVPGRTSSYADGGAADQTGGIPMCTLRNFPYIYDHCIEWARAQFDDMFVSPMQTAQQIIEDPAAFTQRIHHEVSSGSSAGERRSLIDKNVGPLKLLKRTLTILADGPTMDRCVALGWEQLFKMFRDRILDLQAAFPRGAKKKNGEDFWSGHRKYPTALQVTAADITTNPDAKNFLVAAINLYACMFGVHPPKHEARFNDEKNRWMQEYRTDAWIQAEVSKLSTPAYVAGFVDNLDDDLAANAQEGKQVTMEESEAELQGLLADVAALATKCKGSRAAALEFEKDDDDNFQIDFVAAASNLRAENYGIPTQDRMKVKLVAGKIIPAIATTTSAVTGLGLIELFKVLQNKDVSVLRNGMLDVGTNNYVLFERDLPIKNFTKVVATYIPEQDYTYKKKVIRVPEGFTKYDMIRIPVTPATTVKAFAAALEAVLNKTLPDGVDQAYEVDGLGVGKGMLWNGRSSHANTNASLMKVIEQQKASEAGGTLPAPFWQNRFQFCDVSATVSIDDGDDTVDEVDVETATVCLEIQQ
As to the kind of experiment: Leishmania donovani Ubiquitin Activating Enzyme (LdE1). The format is functional. Particulars: 30 µM.

Experiment [3] addresses AMP-activated protein kinase, AMPK (Homo sapiens) (UniProt P54646+O43741+P54619+Q9UGJ0+Q9Y478+Q13131+Q9UGI9). Description: AMP-dependent Kinase enzyme assay. An in vitro enzyme assay that detects ADP turnover that is directly proportional to AMPK activity. This uses naive AMPK that is activated during the assay with MK-8722. The format is functional. Particulars: 30 µM.
Experiment [4] has as its target Sialic acid-binding Ig-like lectin 9 (Homo sapiens) (UniProt Q9Y336). Description: Hs-Siglec9 ALPHAscreen SOP 20170721. As to conditions: 10 µM. For orientation: Alpha assays give light when donor and acceptor beads are brought close together.
The subject of another experiment is Trypanosoma cruzi. As to the kind of experiment: Trypanosoma cruzi phosphomannomutase and mannose-1-phosphate guanylyltransferase assay. The format is functional. As to conditions: 10 µM.
Experiment [5] has as its target T2, Arginase-2, mitochondrial (Homo sapiens) (UniProt P78540).
T2 sequence (whole entry): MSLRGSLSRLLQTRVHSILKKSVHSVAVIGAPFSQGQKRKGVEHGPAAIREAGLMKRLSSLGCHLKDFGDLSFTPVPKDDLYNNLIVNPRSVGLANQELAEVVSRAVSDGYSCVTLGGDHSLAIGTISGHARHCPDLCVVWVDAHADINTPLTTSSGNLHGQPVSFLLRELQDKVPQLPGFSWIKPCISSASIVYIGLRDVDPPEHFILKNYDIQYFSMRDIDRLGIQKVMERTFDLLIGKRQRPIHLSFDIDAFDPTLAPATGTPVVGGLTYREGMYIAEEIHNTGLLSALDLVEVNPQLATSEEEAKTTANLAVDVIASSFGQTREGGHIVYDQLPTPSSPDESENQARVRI
Description: in vitro enzyme assay to detect the production of urea directly proportional to the activity of Arginase II. Note: in the data most compounds retested in dose-response had high values. The format is functional. Particulars: 33.3 µM.

Experiment [6] addresses T3, Proteasome subunit beta (Trypanosoma cruzi) (UniProt O96673).
T3 sequence (whole entry): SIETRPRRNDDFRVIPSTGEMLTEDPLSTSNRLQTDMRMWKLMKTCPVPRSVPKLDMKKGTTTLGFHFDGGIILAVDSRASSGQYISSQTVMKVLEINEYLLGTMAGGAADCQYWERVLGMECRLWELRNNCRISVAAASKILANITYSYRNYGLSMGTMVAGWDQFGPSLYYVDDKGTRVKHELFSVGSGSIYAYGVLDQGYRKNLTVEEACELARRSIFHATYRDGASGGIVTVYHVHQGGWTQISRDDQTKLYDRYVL
Description: Trypanosoma cruzi proteasome chymotrypsin-like activity (TcProtChymo) assay. Note: in the data most compounds retested in dose-response had high values. The format is functional. As to conditions: 9.37 µM.

The species entered for the next experiment is Homo sapiens. Description: To identify inhibition of the IFN signalling (Jak-Stat) pathway via expression of an eGFP reporter gene under the control of an IFN-stimulated response element (ISRE) containing MxA promoter. The format is functional. Particulars: 30 µM. (In general: Reporter assays use an easily measured gene product as a stand-in for the process of interest.)

Experiment [7] concerns the target T4, Tyrosyl-tRNA synthetase, putative (Trypanosoma cruzi (strain CL Brener)) (UniProt Q4DSP6).
T4 sequence (whole entry): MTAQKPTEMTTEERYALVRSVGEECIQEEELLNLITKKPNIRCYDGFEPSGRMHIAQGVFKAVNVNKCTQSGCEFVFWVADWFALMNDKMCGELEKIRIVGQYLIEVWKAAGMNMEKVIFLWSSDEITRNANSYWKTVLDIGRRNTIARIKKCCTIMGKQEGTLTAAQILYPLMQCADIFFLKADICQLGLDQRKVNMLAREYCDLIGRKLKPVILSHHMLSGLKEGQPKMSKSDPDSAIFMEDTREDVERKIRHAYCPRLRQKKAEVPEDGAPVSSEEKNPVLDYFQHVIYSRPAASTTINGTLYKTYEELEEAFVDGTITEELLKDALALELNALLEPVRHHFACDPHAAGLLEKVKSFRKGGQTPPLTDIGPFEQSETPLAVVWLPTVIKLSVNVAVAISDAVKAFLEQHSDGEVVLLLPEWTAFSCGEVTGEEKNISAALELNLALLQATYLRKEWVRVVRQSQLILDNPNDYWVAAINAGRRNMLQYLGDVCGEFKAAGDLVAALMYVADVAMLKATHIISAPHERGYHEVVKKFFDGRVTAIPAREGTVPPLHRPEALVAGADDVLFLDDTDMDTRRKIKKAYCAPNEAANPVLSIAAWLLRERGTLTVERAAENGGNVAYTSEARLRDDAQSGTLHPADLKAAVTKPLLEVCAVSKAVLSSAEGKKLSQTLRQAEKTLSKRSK
Description: Trypanosoma cruzi tyrosyl tRNA synthetase (TcYRS) _High Tyrosine SOP. Note: in the data most compounds retested in dose-response had high values. The format is functional. As to conditions: 30 µM.

Experiment [8] addresses T4, Tyrosyl-tRNA synthetase, putative (Trypanosoma cruzi (strain CL Brener)). Description: Trypanosoma cruzi tyrosyl tRNA synthetase (TcYRS) SOP. As to conditions: 30 µM. The format is functional.
In experiment [9] the target is Chromo domain-containing protein 1 (Saccharomyces cerevisiae (strain ATCC 204508 / S288c) (Baker's yeast)) (UniProt P32657). As to the kind of experiment: ScCHD-1 Enzyme Inhibition Assay. Note: in the data most compounds retested in dose-response had high values. The format is functional. Particulars: 30 µM.
Chromo domain-containing protein 1 (Saccharomyces cerevisiae (strain ATCC 204508 / S288c) (Baker's yeast)), sequence (P32657 whole entry, the tested form may be a part): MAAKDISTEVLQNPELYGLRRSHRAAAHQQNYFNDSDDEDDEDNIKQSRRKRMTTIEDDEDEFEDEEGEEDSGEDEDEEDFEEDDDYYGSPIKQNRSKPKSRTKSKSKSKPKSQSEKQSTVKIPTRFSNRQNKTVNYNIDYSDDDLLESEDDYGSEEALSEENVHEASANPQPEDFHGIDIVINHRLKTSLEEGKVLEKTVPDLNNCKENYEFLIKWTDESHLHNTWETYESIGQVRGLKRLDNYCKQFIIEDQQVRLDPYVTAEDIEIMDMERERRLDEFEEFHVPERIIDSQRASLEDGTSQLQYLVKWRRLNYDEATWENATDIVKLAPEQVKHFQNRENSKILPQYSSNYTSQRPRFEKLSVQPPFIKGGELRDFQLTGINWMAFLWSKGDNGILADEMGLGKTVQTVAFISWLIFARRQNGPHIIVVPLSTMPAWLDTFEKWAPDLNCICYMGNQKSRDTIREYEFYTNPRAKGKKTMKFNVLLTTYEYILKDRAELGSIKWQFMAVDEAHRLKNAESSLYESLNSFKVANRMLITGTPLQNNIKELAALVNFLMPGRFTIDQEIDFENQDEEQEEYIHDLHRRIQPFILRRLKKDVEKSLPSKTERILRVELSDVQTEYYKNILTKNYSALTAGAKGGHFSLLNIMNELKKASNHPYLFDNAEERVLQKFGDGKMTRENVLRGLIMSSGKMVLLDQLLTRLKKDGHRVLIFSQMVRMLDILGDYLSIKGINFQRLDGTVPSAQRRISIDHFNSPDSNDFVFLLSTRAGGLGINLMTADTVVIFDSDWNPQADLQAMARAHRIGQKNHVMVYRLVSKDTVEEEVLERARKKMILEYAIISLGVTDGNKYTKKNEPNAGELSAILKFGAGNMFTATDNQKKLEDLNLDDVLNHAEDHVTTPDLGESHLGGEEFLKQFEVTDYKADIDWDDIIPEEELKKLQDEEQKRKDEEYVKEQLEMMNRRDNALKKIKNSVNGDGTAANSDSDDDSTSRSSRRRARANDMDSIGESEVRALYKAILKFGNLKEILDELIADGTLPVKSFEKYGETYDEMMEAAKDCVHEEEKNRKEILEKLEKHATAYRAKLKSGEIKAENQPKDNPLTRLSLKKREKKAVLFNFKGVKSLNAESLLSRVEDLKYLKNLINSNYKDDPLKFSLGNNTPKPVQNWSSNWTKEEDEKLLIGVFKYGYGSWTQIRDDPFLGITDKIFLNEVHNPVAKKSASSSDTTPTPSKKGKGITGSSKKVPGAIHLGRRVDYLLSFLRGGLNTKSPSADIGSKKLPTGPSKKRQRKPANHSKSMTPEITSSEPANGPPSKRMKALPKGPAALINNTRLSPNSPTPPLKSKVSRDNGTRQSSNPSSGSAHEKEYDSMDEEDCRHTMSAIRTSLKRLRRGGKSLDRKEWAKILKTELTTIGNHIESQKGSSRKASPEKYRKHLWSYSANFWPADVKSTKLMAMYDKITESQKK

Sialic acid-binding Ig-like lectin 9 (Homo sapiens), sequence (Q9Y336 whole entry): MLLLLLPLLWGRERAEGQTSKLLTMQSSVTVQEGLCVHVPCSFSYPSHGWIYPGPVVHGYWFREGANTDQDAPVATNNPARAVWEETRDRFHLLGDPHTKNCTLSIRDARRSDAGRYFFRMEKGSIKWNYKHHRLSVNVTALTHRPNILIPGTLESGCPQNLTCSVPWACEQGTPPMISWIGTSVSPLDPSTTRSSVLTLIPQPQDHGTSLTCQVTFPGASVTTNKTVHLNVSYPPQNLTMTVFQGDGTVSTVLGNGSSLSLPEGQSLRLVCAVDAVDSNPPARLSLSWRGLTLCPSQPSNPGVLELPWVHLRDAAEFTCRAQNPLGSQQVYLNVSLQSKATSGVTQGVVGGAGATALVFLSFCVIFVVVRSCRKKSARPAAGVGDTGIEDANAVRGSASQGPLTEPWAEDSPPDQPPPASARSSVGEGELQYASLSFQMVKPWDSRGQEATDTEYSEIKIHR

With `Cc1cc(C2CCCN(CCCNS(C)(=O)=O)C2)n[nH]1` (stereo unspecified), the Percent Effect was -3.61% in [1]; 2.53% in experiment [2]; -4.24% in experiment [3]; 13.7% in experiment [4]; -0.283% with Trypanosoma cruzi; -2.66% in [5]. Moreover, the Percent Effect in experiment [6] is -2.7%; in the experiment listed under Homo sapiens it was -2.96%; in experiment [7], 5.42%; in experiment [8], 3.8%; in experiment [9] it was -0.769%.

As for `CN(Cc1nnc(C2CC2)n1C)C1CCN(Cc2ccccc2F)C1` (stereo unspecified), the Percent Effect in experiment [1] was -3.03%; in [2], -5.48%; in [3] it was -2.94%; in [4] it was 2.42%; with Trypanosoma cruzi it was 2.18%; in experiment [5], -3.19%. In addition, the Percent Effect was 10.4% in experiment [6]; -27.4% in the experiment listed under Homo sapiens; 0% in [7]; 8.64% in experiment [8]; -4.72% in [9].

Turning to `O=C(CCc1nccs1)N1CCN(c2cccnn2)CC1`, the Percent Effect in [1] is -4.08%; in experiment [2], 10.4%; in experiment [3] it was 4.08%; in experiment [4], 3.62%; in the experiment on Trypanosoma cruzi, 2.84%; in experiment [5], -0.21%. In addition, the Percent Effect was -0.404% in [6]; 13.5% in the experiment filed under Homo sapiens; 5.71% in experiment [7]; 9.41% in [8]; -12.4% in experiment [9].

Take `COCCn1ccc(=O)c(OCC(=O)Nc2ccccc2)c1C`: the Percent Effect in experiment [1] was -2.63%; in experiment [2], 6.67%; in experiment [3], 2.07%; in experiment [4] it was 6.98%; with Trypanosoma cruzi, 1.38%; in [5] it was 1.23%. Also, the Percent Effect was 19.4% in [6]; -6.23% in the experiment filed under Homo sapiens; 1.06% in [7]; 20.5% in [8]; -0.358% in experiment [9].

On to `Cc1cc(N2CCC(N(C)C(=O)Nc3ccccc3)CC2)nc(C)n1`, for which the Percent Effect was -4.81% in experiment [1]; 8.22% in experiment [2]; 12.3% in experiment [3]; -3.15% in experiment [4]; -1.18% with Trypanosoma cruzi; 6.36% in experiment [5]. Further, the Percent Effect is 12.8% in [6]; 6.79% in the experiment listed under Homo sapiens; 4.3% in [7]; 10% in experiment [8]; -2.89% in [9].

As to `NC(=O)CN1CC2(CCC1=O)CCN(Cc1cc(F)ccc1Cl)CC2`, the Percent Effect in experiment [1] was -3.36%; in experiment [2] it was 16%; in experiment [3], -3.98%; in [4] it was 13.3%; with Trypanosoma cruzi it was 7.5%; in [5] it was 5.73%. The Percent Effect in experiment [6] was 18%; in the experiment filed under Homo sapiens, 8.19%; in [7], 3.83%; in experiment [8], 18.5%; in experiment [9], -5.6%.

As for `COc1ccc(C(=O)N2CCCCC2Cn2cccn2)c(F)c1` (stereo unspecified), the Percent Effect is -1.68% in experiment [1]; 15.6% in [2]; 2.24% in experiment [3]; 6.84% in [4]; 1.5% in the experiment with Trypanosoma cruzi; -1.42% in experiment [5]. The Percent Effect in [6] was 13.7%; in the experiment filed under Homo sapiens, -14.3%; in experiment [7], 6.8%; in experiment [8], 14.6%; in experiment [9], -9.15%.

Consider `O=C(CS(=O)(=O)CC1CCCCC1)NC1CCCCNC1=O` (stereo unspecified), for which the Percent Effect is -5.08% in experiment [1]; 2.6% in experiment [2]; -1.46% in experiment [3]; 5.38% in experiment [4]; 4.49% in the experiment on Trypanosoma cruzi; -6.05% in [5]. Also, the Percent Effect is -2.7% in experiment [6]; -1.34% in the experiment filed under Homo sapiens; 0% in [7]; 9.76% in [8]; 83.8% in experiment [9].

Take `CCC(C)(C)NC(=O)C1CC(=O)N(CC2CC2)C1` (stereo unspecified): the Percent Effect in [1] is -2.71%; in experiment [2] it was 13.5%; in [3] it was 9.25%; in experiment [4], -3.89%; in the experiment on Trypanosoma cruzi it was -7.15%; in [5], 3.14%. Also, the Percent Effect was 11.3% in experiment [6]; 17.7% in the experiment filed under Homo sapiens; 2.97% in [7]; -18.3% in experiment [8]; -7.51% in experiment [9].

As for `CCC(=O)N1Cc2nccn2CC(CN(C)Cc2cccnc2)C1` (stereo unspecified), the Percent Effect in experiment [1] was -1.64%; in experiment [2], 13.3%; in experiment [3], 10.6%; in experiment [4], -7.3%; with Trypanosoma cruzi, -4.72%; in [5] it was 1.17%. Moreover, the Percent Effect in [6] was 7.49%; in the experiment filed under Homo sapiens, -7.96%; in experiment [7] it was 4.25%; in experiment [8], 8.97%; in [9], -6.9%.

As to `NC(=O)C1CCN(C(=O)c2ccn(-c3ccc(F)cc3)n2)C1` (stereo unspecified), the Percent Effect in experiment [1] is -2.82%; in [2], 5.41%; in [3] it was 0.129%; in experiment [4], -2.22%; with Trypanosoma cruzi, -6.96%; in [5], 4.25%. In addition, the Percent Effect in [6] was 5.39%; in the experiment filed under Homo sapiens, 6.15%; in experiment [7] it was 4.95%; in experiment [8], 11%; in [9], 1.99%.
